# Assay outcomes from PubChem BioAssay.
# Only some compounds are listed: those with a hit (about 6.8% of all), similar ones and a draw of the others.
# KB-V1 MDR tox: KB-V1 MDR subline cytotoxicity; KB-V1 MDR cells viability, CellTiter-Glo, 72 h; Potency, µM (highest dose often 46.1 µM), most hits filed as cytotoxic; actives 3.4% (n = 400,000); note: % is set by controls: 0 for no effect and ±100 for the full control effect; nearly all actives have a fitted effect of over 60% in size
#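 Compound-treated KB-V1 multidrug-resistant cells, 72 h, 37 degrees C; viability by CellTiter-Glo. Fitted qHTS curves give the values.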
# KB-3-1 cytotox: KB-3-1 parental cell cytotoxicity; KB-3-1 viability, CellTiter-Glo ATP luminescence, 72 h; Potency, µM (top dose mostly 46.1 µM), most hits filed as cytotoxic; actives 1.4% (n = 400,000); AID 1347075; note: % is set by controls: 0 for no effect and ±100 for the full control effect; nearly all actives have a fitted effect of over 60% in size
#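 Cytotoxicity measured as CellTiter-Glo luminescence after 72 h at 37 C. Compound titrations were pinned onto drug-naive KB-3-1 parental adenocarcinoma cells grown in DMEM with 10% FBS, and normalized data fitted to concentration-response curves.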
# PTAP TSG101 blk: blocks PTAP/TSG101 interaction to inhibit HIV-1 budding; Potency, µM (highest dose often 115 µM), without a hit: top-dose activity change, negative = inhibition, usual class: inhibitors; Q99816; 340,000 tested, under 10 active; Fluorescence polarization, FITC-PTAP peptide / Tsg101 binding; active = well fitted inhibition curve with a large enough effect in the main read-out, with a control signal flat, not every such curve was filed as active; inconclusive = small, poorly fitted or top-dose-only effect, or effect the other way, or a change in a side signal; inactive = no such curve, though single readings can be large or run the other way; note: % of control where 0% means no effect
# Target sequence (Q99816 whole entry, looked up): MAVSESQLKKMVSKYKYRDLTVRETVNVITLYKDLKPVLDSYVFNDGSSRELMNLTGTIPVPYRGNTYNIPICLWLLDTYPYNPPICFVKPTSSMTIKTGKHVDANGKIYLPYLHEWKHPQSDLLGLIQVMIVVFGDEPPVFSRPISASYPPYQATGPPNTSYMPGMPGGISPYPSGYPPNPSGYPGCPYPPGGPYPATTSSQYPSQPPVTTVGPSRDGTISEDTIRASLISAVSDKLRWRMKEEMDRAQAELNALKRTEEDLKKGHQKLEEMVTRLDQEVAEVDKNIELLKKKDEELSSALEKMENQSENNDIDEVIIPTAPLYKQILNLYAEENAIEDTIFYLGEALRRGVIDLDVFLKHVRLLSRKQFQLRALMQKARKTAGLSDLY
#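 Compounds were pin-transferred onto Tsg101 binding domain (10 uM final) in HEPES pH 7.5 buffer, then FITC-PTAP peptide was added at 50 nM final. After 20 min at RT, polarization reported peptide displacement across a qHTS concentration series.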
# PINK1 expr mod: PINK1 expression modulation | PINK1 immunofluorescence, high-content cytometry, 24 h | Potency, µM (series often up to 76.6 µM), inactives show at the highest dose activation (PINK1 increase), actives largely listed as activators | actives 0.2% (n = 410,000); active = well fitted activation curve with a large enough effect; inconclusive = small, poorly fitted or top-dose-only effect; cell line not stated here; note: % of control where 0% means no effect; nearly all actives have a fitted effect of over 65% in size
#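 Readout is PINK1 immunofluorescence, quantified alongside mitochondrial, cell and nuclear markers by laser-scanning microplate cytometry. Cells from a stable line were exposed to compound titrations (5 concentrations) for 24 hours, with CCCP controls.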
# SW480 rerep: DNA re-replication induction in SW480 cells. SW480 DNA re-replication, Hoechst DNA content imaging, 48 h. Potency, µM (titrated, usually from 46.1 µM), inactives show at the highest dose re-replication activation, most hits filed as activators. actives 1.8% (n = 340,000). AID 624297; note: % of control where 0% means no effect; nearly all actives have a fitted effect of over 55% in size
#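 250 cells/well; 23 nL cpd via pin tool; 48 hr, 37 C, 5% CO2; Hoechst 40 min; imager read of total nuclear intensity, ex 405/em 500-530 nm.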
# MCF10A rerep: induces DNA re-replication in MCF 10a normal breast cells; MCF 10A DNA re-replication, Hoechst nuclear intensity, 48 h; Potency, µM (top dose mostly 46.1 µM), without a hit: at the highest dose activity, positive = re-replication, most hits filed as activators; actives 2.9% (n = 350,000); note: % of control where 0% means no effect; nearly all actives have a fitted effect of over 50% in size
# * hit, by the source's call; i = inactive; ? = inconclusive; / = no result given; ! = not active in a repeat; [ ] = dose if it differs, or a comment. Unless noted, calls come from the whole dose curve; as a rule, active = well fitted curve in the direction sought with a large enough effect; inconclusive = small, poorly fitted or top-dose-only effect, or another doubt; inactive = no such curve, though single readings can be large; an effect the other way counts as inactive or inconclusive. Potency is the fitted concentration of half-maximal effect.
SMILES,KB-V1 MDR tox,KB-3-1 cytotox,PTAP TSG101 blk,PINK1 expr mod,SW480 rerep,MCF10A rerep
CC(C)c1ccc2[nH]c(O)c(N=NC(=O)c3cccc(S(=O)(=O)N4CCCCC4)c3)c2c1,2.3µM*,?,-2%,1%,-2%,0%
CCCCCC1CCNCC1,i,i,/,/,/,/
C[C@@H](C(=O)N=c1sc2ccccc2n1C)N1C(=O)C2CC=CCC2C1=O (stereo partly specified),i,i,3%,4%,13%,-2%
O=C(c1cccs1)N1CCN(c2cccc(Cl)c2)CC1,i,i,2%,2%,-11%,-1%
O=C1N(c2ccccc2C(F)(F)F)O[C@]1(c1ccccc1)C1CCCC1,i,i,3%,-1%,?,18µM*
COC1=CC(=O)CC(C)C12Oc1c(Cl)c(OC)cc(OC)c1C2=O (stereo unspecified),?,?,-3%,11%,23µM*!,?
NC(=O)CSc1nc(N)c2c3c(sc2n1)CCCCC3,?,i,-8%,0%,-6%,16%
O=C1C=CC(=O)N1c1ccc(O)cc1,?,i,-5%,3%,21µM*,10µM*
COC(F)(F)C(Cl)Cl,/,/,/,/,2%,-5%
COc1ccc(-c2[nH]c(-c3ccc(C)cc3)nc2SCC(=O)Nc2nccs2)cc1,23µM*,?,0%,2%,/,?
NCC1CC2c3ccccc3C1c1ccccc12 (stereo unspecified),i,i,-3%,1%,23µM*,13%
Cc1ccc(S(=O)(=O)NC2CCCCC2)cc1,i,i,-3%,2%,-3%,-7%
COc1ccc(-n2nc(C(=O)Nc3ccc(OC)c(OC)c3)c3c4ccccc4n(C)c3c2=O)cc1,?,?,?,7%,16µM*,?
Cc1cccc(NC(=O)CN(C)S(=O)(=O)c2cnc[nH]2)c1,i,i,1%,3%,-5%,-3%
COc1ccccc1C(=O)N1CCN(CCc2ccccc2)CC1,i,i,-5%,0%[38.3 µM],-3%,-25%
COC(=O)CSC1=NS(=O)(=O)c2ccccc21,i,i,1%,5%,?,13µM*
CCc1ccc(-n2nc(C)c3c(C(=O)Nc4ccc(Cl)cc4)cc(C)nc32)cc1,i,i,/,0%,/,/
COc1ccc(S(=O)(=O)N2CCCN(CC(=O)Nc3ccccc3F)CC2)cc1,9.2µM*,i,-1%,0%,12%,1%
Cc1ccc(-c2nc3c(c(SCc4ccc(Br)cc4)n2)Cc2c(CO)cnc(C)c2O3)cc1,i,i,/,1%,/,/
O=C(c1ccccc1)c1cn(Cc2ccc(F)cc2)c2ccccc2c1=O,?,?,/,5%,/,/
COc1ccc(C(=O)NCc2ccc(N3CCN(C(=O)OC(C)(C)C)CC3)cc2)cc1,0.73µM*,?,-4%,3%,8%,23%
CCN(CC)C(=O)Oc1ccc2c(=O)c(-c3ccc(OC)cc3)c(C)oc2c1,9.2µM*,i,/,2%[38.3 µM],2%,?
COC(=O)CN1C(=O)CSc2ccc(S(=O)(=O)N3CCOCC3)cc21,/,/,/,1%,/,/
COc1ccc(Cc2c(-c3ccccc3)nc3ccc(Br)cn23)c(C)c1,i,?,/,32µM*,/,/
CCCCN(C)CCNC(=O)c1c(C)oc2ncnc(N3CCOCC3)c12,/,/,/,-1%,/,/
SMILES,KB-V1 MDR tox,KB-3-1 cytotox,PTAP TSG101 blk,PINK1 expr mod,SW480 rerep,MCF10A rerep
CCCNC(=O)c1ccc2c(c1)nc1n2CCCCC1,/,/,/,1%,/,/
CCOC(=O)c1cc(C)sc1NC(=O)c1ccc(Cl)s1,i,i,-5%,2%,1%,3.3µM*
COC(=O)CSC1=C(C#N)C(c2ccccc2)CC(=O)N1 (stereo unspecified),18µM*,?,0%,4%[38.3 µM],?,?
COc1cc(C(=O)NC2CCCc3c2cnn3-c2ccccc2F)cc(OC)c1OC (stereo unspecified),?,?,-3%,1%,-10%,8%
O=C(COC(=O)c1ccc([N+](=O)[O-])o1)NC1CCCCC1,i,i,1%,0%,?,7%
Cc1c(-c2ccccc2)n(-c2ccccc2O)c2nc3c(c(=O)n(C)c(=O)n3C)n12,?,?,/,2%,/,/
Cc1cc(C)c2c(n1)NCCC2,i,i,/,/,/,/
Cc1cccc(NC(=O)CSc2nc3ccccc3nc2N2CCCCC2)c1,?,?,-6%,2%,28%,?
COC(=O)c1ccccc1SCC(=O)Nc1ccc(N2CCOCC2)cc1,i,i,1%,0%,0%,6%
CC(C)Cc1nc2oc3c(=O)[nH]cnc3c2c2c1CCCC2,18µM*,i,0%,6%,-83%,1%
COc1ccc(CCN2C(=O)c3ccccc3NC2c2cc(Cl)c(O)c(OC)c2)cc1 (stereo unspecified),?,?,-1%,13%,8.2µM*,2.6µM*
COc1ccc(OC)c(-c2csc(NC(=O)c3ccc(F)cc3)n2)c1,i,?,-2%,12%,?,6.5µM*
Cc1n[nH]c(=S)n1/N=C/c1ccccc1OCc1ccc(Cl)cc1Cl,i,i,0%,13µM*,?,4%
Cc1cccc(C(=O)Nc2cccc3cccnc23)c1,i,i,-2%,4%,?,16%
O=C(c1ccco1)N1CCN(C(=O)c2ccc(COc3ccc4c(c3)CCC4)o2)CC1,16µM*,i,-6%,-2%,-2%,3%
O=C(NN1C(=O)c2cc(Br)ccc2NC1c1ccccc1Cl)c1ccncc1 (stereo unspecified),i,i,0%,-2%,21µM*,6%
c1ccc(CSc2ncnc3c2ncn3C2CCCCO2)cc1 (stereo unspecified),i,i,2%,2%,-30%,-9%
CC1Oc2ccccc2N(CC(=O)N2CCc3ccccc32)C1=O (stereo unspecified),15µM*,i,-1%,0%,-6%,8%
O=C(CSc1nc(C2CC2)nc2ccccc12)N1c2ccccc2Sc2ccc(C(F)(F)F)cc21,18µM*,?,-6%,94%[38.3 µM],11%,24%
